Screening results from PubChem.
Rows were chosen to be rich in hits. Some 7.9% of all compounds tested hit in one or more screens of this group.
SW480 rereplic – DNA re-replication induction in SW480 cells; 340,000 compounds, 1.8% hits; SW480 DNA re-replication, Hoechst DNA content imaging, 48 h; Potency, µM (series often up to 46.1 µM), without a hit: top-dose re-replication activation, actives largely listed as activators; also: % of control where 0% means no effect; nearly all actives have a fitted effect of over 55% in size
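Image-based read-out: total Hoechst fluorescence of nuclei (405 nm excitation, 500-530 nm emission), with hits raising the fraction of high-intensity nuclei. SW480 colon cells incubated 48 hr with compounds at 37 C.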
MCF10A rereplic – DNA re-replication induction in MCF 10a cells. MCF 10A DNA re-replication, Hoechst nuclear intensity, 48 h. Potency, µM (series often up to 46.1 µM), inactives show at the top dose activity, positive = re-replication, most hits filed as activators. 350,000 compounds, 2.9% hits. AID 624296; also: % of control where 0% means no effect; nearly all actives have a fitted effect of over 50% in size
HT1080 IDH1KD tx – kills HT-1080 cells with IDH1 knockdown | HT-1080 IDH1 knockdown viability, ATP luminescence, 48 h | Potency, µM (top dose mostly 46.1 µM), without a hit: at the highest dose activity, negative = toxicity, usual class: cytotoxic | 360,000 compounds, 2% hits | AID 686971;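 also: 0% = DMSO wells and -100% = cell-free medium wells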
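HT-1080-IDH1KD cells (IDH1 knocked down), 750/well in RPMI with 5% FBS, treated with compound 48 h at 37 degrees C. Viability by CellTiter-Glo luminescence, normalised to DMSO and no-cell wells; concentration-response curves classed.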
KB-3-1 tox – kills parental KB-3-1 adenocarcinoma cells. KB-3-1 viability, CellTiter-Glo ATP luminescence, 72 h. Potency, µM (highest dose often 46.1 µM), hits mostly cytotoxic. 400,000 compounds, 1.4% hits. AID 1347075; also: % is scaled to controls: 0 for no effect and ±100 for the full control effect; nearly all actives have a fitted effect of over 60% in size
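Cytotoxicity in the drug-sensitive parental line KB-3-1 was scored as loss of CellTiter-Glo luminescence following 72 h incubation with compound. Values come from curve fitting of normalized concentration-response data.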
HT1080-NT tox – kills 2HG-producing HT-1080-NT fibrosarcoma cells. 360,000 compounds, 1.6% hits. HT-1080-NT fibrosarcoma viability, CellTiter-Glo ATP luminescence, 48 h. Potency, µM (series often up to 46.1 µM), for inactives: at the top dose activity, negative = less viability, actives largely listed as cytotoxic. AID 686970;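 also: NT is the 2HG producing partner of a matched IDH1 knockdown line; 0% = DMSO-treated cells and -100% = media-only wells without cells; nearly all actives have a fitted effect of over 55% in size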
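Read-out is CellTiter-Glo luminescence after 10 minutes at room temperature, following 48 hours' compound treatment of HT-1080-NT cells (750 cells/well, RPMI, 5% FBS, 37 degrees C).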
KB-V1 cytotox – KB-V1 MDR subline cytotoxicity; Potency, µM (top dose mostly 46.1 µM), hits mostly cytotoxic; KB-V1 MDR cells viability, CellTiter-Glo, 72 h; 400,000 compounds, 3.4% hits; also: % is scaled to controls: 0 for no effect and ±100 for the full control effect; nearly all actives have a fitted effect of over 60% in size
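Compound-treated KB-V1 multidrug-resistant cells, 72 h, 37 degrees C; viability by CellTiter-Glo. Fitted qHTS curves give the values.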
The depositor's hits bear a star; i = inactive; ? = inconclusive; · = no result given; ! = a repeat was not active; [ ] = another dose, or the depositor's remark. Calls follow the shape of the dose curve; as a rule, active = well fitted curve in the direction sought with a large enough effect; inconclusive = small, poorly fitted or top-dose-only effect, or another doubt; inactive = no such curve, though single readings can be large; an effect the other way counts as inactive or inconclusive. Potency is read from the fitted curve at half-maximal effect.

SMILES | SW480 rereplic | MCF10A rereplic | HT1080 IDH1KD tx | KB-3-1 tox | HT1080-NT tox | KB-V1 cytotox
CC(C)n1c(=O)c2ccccc2n1Cc1cn(Cc2cccnc2)nn1 | · | · | 0.5% | i | 24.3% | i
Cc1cc(NC(=O)CN2CCN(S(=O)(=O)c3ccc(Cl)cc3)CC2)no1 | 1.9% | -3.8% | -4.1% | i | 4.2% | 16.4µM*
O=C1CCN(Cc2ccccc2)CCN1[C@H](CO)Cc1ccccc1 | 5.17µM* | -34.7% | 7.1% | i | -0.6% | ?
CC(C)c1ccc(OCC(=O)Nc2c(C(=O)c3ccc(F)cc3)oc3ccccc23)cc1 | · | · | · | i | · | i
COc1cc2c(cc1OC)C(c1ccc(-c3ccc(Cl)c(Cl)c3)o1)=NCC2 | 18.4µM* | 2.31µM* | 23.1µM* | 16.4µM*! | ? | ?
COc1cc(NC(=O)COc2ccc(F)cc2)nc(OC)n1 | 20.6µM* | ? | 1.8% | i | 0.6% | i
Cc1ccc(C(CC(=O)Nc2ccc(F)c(Cl)c2)N2Cc3ccccc3C2=O)cc1 (centres undefined) | · | · | · | i | · | i
OC(c1ccc2ccccc2c1)c1ncc(-c2cccc3ccccc23)[nH]1 (centres undefined) | · | · | 25.9µM* | ? | 18.4µM* | ?
COc1cc(C(C(=O)NC2CCCCC2)N(C(=O)Cc2c[nH]c3ccccc23)c2ccc(C)cc2)cc(OC)c1OC (centres undefined) | 11.4% | 3.6% | -10.7% | ? | -4.5% | 23.1µM*
CCC(Sc1nc2cc(OC)c(OC)cc2c(=O)n1Cc1ccc(OC)cc1)C(=O)NCCOC (centres undefined) | -12.5%[1.84 µM] | 25.2% | 0.3% | i | 6.3% | i
Cc1cccc(C(=O)Nc2ccc(C(=O)/C=C/c3cccnc3)cc2)c1 | 20.6µM* | ? | 18.4µM* | i | ? | ?
CCN(c1ccccc1)S(=O)(=O)c1cc(C(=O)OCC(=O)c2c(N)n(C)c(=O)n(C)c2=O)ccc1C | -4.6% | 5.9% | -2.9% | i | -2.7% | i
COC(=O)C1OC(OC2CC[C@]3(C)C(CC[C@@]4(C)[C@@H]3CC=C3[C@@H]5CC(C)(C)CC[C@]5(C(=O)OC5OC(CO)C(O)C(O)C5O)CC[C@]34C)C2(C)C)C(O)C(O)C1O[C@H]1OCC(O)C(O)C1O (some centres undefined) | -3.5% | ? | ? | i | ? | i
Cc1cccn2c(=O)c3cc(C(=O)NC4CCCC4)c(=N)n(CC4CCCO4)c3nc12 (centres undefined) | ? | 9.2µM* | 6.5% | ? | -3.0% | ?
O=C1/C(=C/c2ccccn2)COc2ccccc21 | ? | ? | -13.9% | i | -21.4% | i
COc1ccc(S(=O)(=O)N2CCC(C(=O)NCc3cccc(OC)c3)CC2)cc1 | 8.3% | 14.7% | 10.0% | i | 3.8% | i
COc1ccc(-c2nc3cnccn3c2NCc2ccccc2)cc1SC1CCCCC1 | ? | 11.6µM* | -20.6% | i | -10.6% | i
O=C1NC(c2ccccn2)Nc2sc3c(c21)CCC3 (centres undefined) | 0.0% | 16.4µM* | -25.7% | i | -19.0% | i
Cn1c(C(=O)N2CCCC(C(=O)NCCc3ccccc3)C2)cc2sccc21 (centres undefined) | -1.3% | 1.2% | ? | ? | ? | ?
CCOC(=O)c1oc2ccc(S(=O)(=O)N3CCOCC3)cc2c1C | -11.3% | -2.4% | 7.5% | i | 7.0% | i
COc1ccc(/C=C/C(=O)c2oc3ccc(F)cc3c2C)cc1 | -3.5% | 9.4% | -0.9% | i | -0.4% | i
CCCCCn1cc2c(c1-c1ccc(Cl)cc1)c(=O)n(C)c(=O)n2C | · | · | · | i | · | i
Cc1ccc(Oc2ccc(C(=O)NCc3ccncc3)cc2)cc1 | 1.9% | 2.4% | ? | i | ? | 20.6µM*
COC(=O)c1ccc(N=C2S/C(=C\c3cc(C)n(-c4cccnc4)c3C)C(=O)N2C)cc1 | 18.4µM* | ? | -0.3% | ? | -6.1% | i
Cn1c(C(=O)N2CCCC(C(=O)NCCCc3ccccc3)C2)cc2sccc21 (centres undefined) | -1.6% | -5.8% | -16.9% | i | -21.7% | 20.6µM*
SMILES | SW480 rereplic | MCF10A rereplic | HT1080 IDH1KD tx | KB-3-1 tox | HT1080-NT tox | KB-V1 cytotox
CCOC(=O)c1sc2nc(CSc3ccccc3)nc(NCCN(C)C)c2c1C | ? | ? | ? | i | 18.4µM* | i
Cc1cccc(/C=C/C(=O)c2ccc([N+](=O)[O-])o2)c1 | ? | 11.6µM* | ? | ? | -19.8% | i
COc1cc(Cl)c(C)cc1NC(=O)CCc1nc2cccnc2n1-c1ccccc1 | · | · | · | i | · | i
COc1ccc(C(=O)C[n+]2cccc3cc(OC)ccc32)cc1 | -1.3% | -3.1% | -9.0% | 16.4µM* | -15.8% | i
CCn1c(CC2C(=O)N(C)c3ccccc32)nc2ccccc2c1=O (centres undefined) | · | · | · | i | · | i
CC(NC(=O)C(C)N1CCN(S(=O)(=O)c2ccccc2)CC1)c1ccccc1 (centres undefined) | 0.9% | -0.4% | 5.6% | i | -4.6% | 14.6µM*
O=C1/C(=C\c2c(NCCOCCO)nc3ccccn3c2=O)SC(=S)N1Cc1ccco1 | -34.5%[1.84 µM] | 9.2µM* | ? | i | ? | ?
Cc1cc(C)c(C#N)c(Oc2ccc(O)cc2)n1 | 0.0% | 6.6% | -1.3% | i | ? | i
CCc1ccc(NC(=O)CN2C(=O)C3CCCN3c3ccc(S(=O)(=O)N(CC)CC)cc32)cc1 (centres undefined) | · | · | · | i | · | i
Cc1ccc(C(C)C)c(OCCSc2nc(-c3cccs3)nc3cc(=O)[nH]n23)c1 | · | · | · | i | · | i
COc1ccc(F)cc1-c1cc(C(=O)NCc2cccc(Cl)c2)[nH]n1 | · | · | 2.6% | i | 4.3% | i
COc1cccc(C2=NOC(C(=O)NCc3ccco3)C2)c1 (centres undefined) | ? | 4.11µM* | ? | 23.1µM* | ? | 20.6µM*
Clc1nc(NCc2cccs2)c2[nH]cnc2n1 | · | · | · | i | · | i
O=C(NNc1ccccc1[N+](=O)[O-])Nc1ccc(Cl)c(Cl)c1 | -2.3% | ? | 18.4µM* | ? | 18.4µM* | i
CCc1ccc(Oc2c(C(F)(F)F)oc3c(CN4CCN(C)CC4)c(O)ccc3c2=O)cc1 | · | · | · | i | · | i
Cc1ccc(C(=O)/C=C/c2ccc(F)cc2)o1 | ? | ? | ? | i | ? | i
CCOc1ccc2nc(SCC(=O)Nc3ccc4c(c3)OCO4)sc2c1 | 24.6% | 3.2% | -1.7% | i | -8.2% | 16.4µM*
CCNC(=S)NNC(=O)c1ccccn1 | -324.1% | 21.4% | -25.1% | i | 1.4% | 11.6µM*
Cc1nnc(SCc2cc(=O)[nH]c(/N=C(\N)Nc3ccccc3Sc3ccccc3)n2)s1 | -7.3% | 3.6% | 0.0% | i | 7.2% | i
COc1cccc(NC(=O)C2CCC(CNS(=O)(=O)c3csc(C(N)=O)c3)CC2)c1 (centres undefined) | · | · | · | i | · | i
